Screening data as filed in PubChem.
In the library only some 5.9% were active in any assay of this set; here they are far more common.
VP16 counter: Gal4-VP16 reporter inhibition counter-screen | Drosophila S2 Gal4-VP16 UAS-luciferase, luminescence, 20 h | Potency, µM (top dose mostly 53.6 µM), without a hit: at the top dose activity, negative = inhibition, hits mostly inhibitors | hit rate 3.5% among 310,000 | AID 2546;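 further: Gal4-VP16 expression switched on by copper sulfate through the metallothionein promoter; potency means the concentration at half of the fitted maximal effect; nearly all actives have a fitted effect of over 50% in size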
TrxR1 inh: blocks rat thioredoxin reductase 1 | recombinant rTrxR1, NADPH fluorescence consumption, selenite substrate | Potency, µM (doses to about 114 µM), without a hit: at the highest dose activity change, negative = inhibition, actives largely listed as inhibitors | hit rate 1% among 390,000 | O89049 | AID 588453; further: potency means the concentration at half of the fitted maximal effect; nearly all actives have a fitted effect of over 65% in size
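Rat TrxR1 (90 nM in the dispensed reagent) was pre-reduced with 400 uM NADPH for 5 min at room temperature, then incubated with compound for 15 min. After 400 uM selenite was added, NADPH fluorescence (Ex 340/Em 450 nm) was followed for 8 min.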
GALK inh: inhibitors of human galactokinase. Purified GALK, Kinase-Glo residual ATP luminescence. Potency, µM (top dose mostly 57.5 µM), inactives show at the top dose activity change, negative = inhibition, actives largely listed as inhibitors. hit rate 0.007% among 270,000. AID 1868; further: potency means the concentration at half of the fitted maximal effect
Target sequence (P51570 whole entry, looked up): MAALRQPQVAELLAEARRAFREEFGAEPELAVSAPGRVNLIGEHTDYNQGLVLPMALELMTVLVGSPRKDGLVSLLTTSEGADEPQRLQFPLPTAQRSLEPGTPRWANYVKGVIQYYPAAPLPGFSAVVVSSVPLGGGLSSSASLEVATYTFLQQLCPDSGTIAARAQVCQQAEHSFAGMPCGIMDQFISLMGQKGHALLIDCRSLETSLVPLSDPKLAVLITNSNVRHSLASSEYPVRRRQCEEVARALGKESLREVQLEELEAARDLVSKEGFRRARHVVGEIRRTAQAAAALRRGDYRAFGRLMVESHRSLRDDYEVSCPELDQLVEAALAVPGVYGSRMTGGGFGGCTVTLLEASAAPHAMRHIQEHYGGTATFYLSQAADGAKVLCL
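Quantitative HTS: GALK 5 nM, ATP 35 uM, galactose 100 uM, 1 h room temperature, then luciferase-based ATP detection.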
RORg inh: ROR gamma (mouse) transcription inhibition; P51450; Drosophila S2 Gal4-RORgamma UAS-luciferase reporter, 20 h; Potency, µM (top dose mostly 53.6 µM), for inactives: at the top dose activity change, negative = inhibition, usual class: inhibitors; hit rate 5.4% among 310,000; AID 2551; further: potency means the concentration at half of the fitted maximal effect; nearly all actives have a fitted effect of over 60% in size
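Drosophila S2 cells stably expressing Gal4-DBD/mouse RORγ fusion under metallothionein promoter plus UAS-luciferase; compound 1 h, then 700 uM CuSO4 induction for 20 h at ambient temperature; inhibition read as reduced luminescence.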
FBPA coupling cs: inhibits coupling enzyme system, counter-screen for aldolase hits; hit rate 0.67% among 290,000; coupling enzyme system counterscreen, AmpLite Red fluorescence; activity change, negative = inhibition, % at 58.2 µM, hits read low; in the data active means activity change below about -30%
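Counterscreen lacking aldolase: glyceraldehyde-3-phosphate coupling-enzyme reagent preincubated 10 min at RT with compound (at 57.5 uM final), then substrate/coupling system with AmpLite Red added; fluorescence read at 525/598 nm after 20 min RT.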
TrxR1 substrate: rat thioredoxin reductase 1 substrate activity; purified TrxR1 substrate turnover, NADPH consumption readout; Potency, µM (series often up to 114 µM), inactives show at the highest dose activity change, negative = substrate turnover; hit rate 0.01% among 390,000; further: potency means the concentration at half of the fitted maximal effect; nearly all actives have a fitted effect of over 50% in size
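Rat TrxR1, dispensed at 90 nM, was prereduced with 400 uM NADPH (final) for 5 min at ~22 deg C, then incubated with compound 15 min before 400 uM selenite. A first-read NADPH fluorescence drop versus no-compound background flagged substrates.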
An asterisk follows results filed as active; ? = inconclusive; nt = not tested or not shown; ! = not confirmed by another sample; [ ] = another dose, or the depositor's remark. Unless noted, the call rests on the fitted dose curve; in most records, active means well fitted curve in the direction sought with a large enough effect; inconclusive means small, poorly fitted or top-dose-only effect, or another doubt; inactive means no such curve, though single readings can be large; an effect the other way counts as inactive or inconclusive. On the % scale 0 is the no-effect control and ±100 the full control effect.

SMILES	VP16 counter	TrxR1 inh	GALK inh	RORg inh	FBPA coupling cs	TrxR1 substrate
Cc1ccc(OCCSc2nc3ccccc3n2CC(=O)NC(C)C)cc1	nt	0%	nt	nt	nt	-3%
O=S(=O)(c1ccc2c(c1)OCCO2)N1CCN(S(=O)(=O)c2ccco2)CC1	nt	11%	nt	nt	nt	3%
CC1=NN(c2ccc(N)cc2)C(=O)C1	2%	28µM*	3%	-5%	-26	-10%
NC(=O)CC(NC(=O)c1ccccc1)c1ccc(NCc2ccc(F)cc2)c([N+](=O)[O-])c1 (stereo not given)	3%	18%	0%	18%	0	0%
CC1(C)SC(=S)N(/N=C/c2ccccc2O)C1N(O)C(=O)Nc1ccccc1 (stereo not given)	?	5%	-1%	18µM*	-7	-3%
COc1ccc(C(=O)CC(=O)C(=O)Nc2cccc(F)c2)cc1	7.1µM*	-8%[11.4 µM]	-1%	7.1µM*	0	-1%[11.4 µM]
CC(=O)Nc1ccc(NC(=O)CSc2nnc(NC(=O)c3cccc(F)c3)s2)cc1	?	14%	-2%	13µM*	nt	3%
Cc1[nH]n(-c2ccccc2)c(=O)c1C=NCCc1ccccc1	6%	7%	1%	-10%	0	-7%
COCCCN(C(=S)NC(=O)C(C)(C)C)c1c(N)n(Cc2ccccc2)c(=O)[nH]c1=O	2%	6%	-2%	-32%	1	4%
O=C1COc2ccc(C(=O)NC3CC3)cc2N1	-6%[10 µM]	-11%	0%	17%	2	-12%
O=C(O)C1CC=CCC1C(=O)NC1CCCCC1 (stereo not given)	-7%	-30%	-1%	-5%	-3	?
COc1cccc(/C=N/NC(=O)NC2CCCCC2)c1O	8.9µM*	-7%	-4%	6.3µM*	0	-8%
Cc1ccc(S(=O)(=O)N2CCCC(NC(=O)N3CCN(c4ccccc4)CC3)C2)cc1 (stereo not given)	8%	-6%	-2%	41%	1	-8%
CC(C)C[C@H](NC(=O)c1[nH]cnc1C(=O)Nc1ccc(Cl)cc1)C(=O)OC(C)(C)C	4µM*	-4%	-1%	2.8µM*	-7	-16%
COc1cc(/C=N/NC(=O)Cc2ccccc2)ccc1Oc1ccc([N+](=O)[O-])cc1[N+](=O)[O-]	3%	9%	-5%	22%	-2	1%
Oc1cc2c(cc1CN1CCc3ccccc3C1)OCO2	18%	?	-4%	-30%	nt	2%
Cc1ccccc1/C=N/NC(=O)c1cccnc1	-9%	-3%	nt	7%	2	-6%
COc1nc(C)ccc1-c1noc(-c2cccnc2)n1	-4%	19%	-4%	14µM*	4	0%
NNC(=O)COc1ccc(-c2n[nH]c(C(F)(F)F)c2-c2ccc(Br)cc2)c(O)c1	?	-11%	2%	?	1	-7%
N/C(=N\N=C\c1ccc(Cl)cc1)N/N=C/c1ccc(Cl)cc1	-16%	nt	nt	14µM*	nt	nt
CC(C)c1nnc(NC(=O)c2ccc3c(c2)OCO3)s1	?	-4%	-2%	6.3µM*	-4	0%
COC(=O)C(CC(=O)c1ccc(Br)cc1)n1ccnc1 (stereo not given)	1µM*	-21%[0.0914 µM]	-1%	0.63µM*	6	0%
CC(/C=N/n1c(-c2ccc(C)cc2)n[nH]c1=S)=C\c1ccco1	2.8µM*	?	1%	2.8µM*	-1	1%
Fc1ccc(NC(=S)NN=C2CCCCCC2)cc1	18µM*	?	3%	4.5µM*	2	4%[57.1 µM]
O=C(NCc1ccc(F)cc1)C1CCN(S(=O)(=O)N2CCOCC2)CC1	-2%	9%[57.1 µM]	4%	-4%	-1	0%[57.1 µM]
SMILES	VP16 counter	TrxR1 inh	GALK inh	RORg inh	FBPA coupling cs	TrxR1 substrate
COc1ccc(Br)cc1/C=C/C(=O)c1ccc(NC(C)=O)cc1	10µM*	-14%	-7%	5µM*	-1	-3%
O=C(CN1C2=NCCN2c2ccccc21)C12CC3CC(CC(C3)C1)C2	-28%	19%[57.1 µM]	3%	16µM*	1	11%[57.1 µM]
COc1cccc(-c2csc(N3CCN(C(=S)Nc4ccccc4OC)CC3)n2)c1	?	8%	-4%	7.9µM*	-2	12%[57.1 µM]
O=C(CSc1nc2ccccc2s1)Nc1cc(C(=O)O)cc(C(=O)O)c1	-6%	41%	1%	2%	2	3%
Cc1ccc(C2=NOC(=O)/C2=C\c2ccccc2)cc1	nt	4µM*	nt	nt	nt	3%
COc1ccccc1NC(=O)c1sc2nc(-c3ccco3)ccc2c1N	12%	-7%[57.1 µM]	-2%	2%	-1	11%[57.1 µM]
Cc1cc(=O)c2ccc3ccccc3c2[nH]1	-2%	3%	-2%	-11%	-3	12%
COc1ccc(/C(O)=C2/C(=O)C(=O)N(CCN3CCOCC3)C2c2ccccn2)cc1 (stereo not given)	2%	50µM*	4%	?	-23	-3%
CC(C)C(=O)NC(=S)Nc1ccc(S(=O)(=O)Nc2nccs2)cc1	23%	6%[57.1 µM]	0%	8%	6	7%[57.1 µM]
O=c1[nH]c2ccc(S(=O)(=O)N3CCN(c4ccccc4F)CC3)cc2s1	nt	4%[57.1 µM]	-5%	40%[0.365 µM]	19	-2%[57.1 µM]
CCn1c(-c2cccn(Cc3ccccc3)c2=O)n[nH]c1=S	8%	-9%[57.1 µM]	1%	-32%	0	-4%[57.1 µM]
CCc1ccc(NC(=O)c2cc(C)no2)cc1	?	16%[57.1 µM]	3%	15%	3	-18%[57.1 µM]
COc1ccc(C2=NCCc3cc(OC)c(OC)cc32)cc1OC	6.3µM*	-17%	nt	-7%	1	-13%
O=C(Nc1nc(-c2ccccn2)cs1)c1ccc(Cl)s1	4%	12%	3%	20%	0	5%
S=c1nc[nH]c2c1sc1nc(-c3ccccc3)c3c(c12)CCCC3	10µM*	?	-3%	16µM*	11	-6%
CCc1ccccc1NC(=O)N1C2CCCC1CC(NC(C)=O)C2 (stereo not given)	2%	17%	-2%	-26%	0	1%
Cc1nn(C(C)C(=O)NCc2ccco2)c(C)c1[N+](=O)[O-] (stereo not given)	-4%	42%	1%	5%	0	11%
CCOc1ccccc1CNc1ncnc2ccc(-c3c(C)noc3C)cc12	?	?	nt	40µM*	0	1%
O=C1COc2ccc(C(=O)COC(=O)c3ccc(Cl)cc3[N+](=O)[O-])cc2N1	nt	-26%	nt	nt	nt	-3%
Cc1ccc2nc(-c3ccc(F)cc3)nc(SCC(=O)NCC3CCCO3)c2c1 (stereo not given)	-2%	-22%	8%	-9%	0	-13%
